High-throughput results as filed in PubChem.
DAX1 inh-1 – DAX1 (NR0B1) inhibition, primary screen. HEK293T StAR-luciferase reporter, SF-1/DAX-1 repression relief. inhibition, % at 6.8 µM. actives 1.1% (n = 370,000). AID 652010;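 active = inhibition above the mean over all tested compounds plus 3 SD, cut at about 3.6% in these data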;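 also: 0% = DAX-1 cells with DMSO and 100% = cells lacking DAX-1 with DMSO; higher inhibition means more luminescence from relief of DAX-1 repression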
DAX1 inh-2 – inhibits human nuclear receptor DAX1; P51843; HEK293 Gal4-DAX1 luciferase reporter, luminescence; inhibition, % at 6.75 µM; actives 0.99% (n = 340,000);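 active = inhibition above the mean over all tested compounds plus 3 SD, cut at about 4.2% in these data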;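 also: 0% = DAX1-transfected cells with DMSO and 100% = empty-vector control cells with DMSO; inhibition shows as a rise in luminescence from relieved DAX1 repression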
Target sequence (P51843 207-470 limits assumed): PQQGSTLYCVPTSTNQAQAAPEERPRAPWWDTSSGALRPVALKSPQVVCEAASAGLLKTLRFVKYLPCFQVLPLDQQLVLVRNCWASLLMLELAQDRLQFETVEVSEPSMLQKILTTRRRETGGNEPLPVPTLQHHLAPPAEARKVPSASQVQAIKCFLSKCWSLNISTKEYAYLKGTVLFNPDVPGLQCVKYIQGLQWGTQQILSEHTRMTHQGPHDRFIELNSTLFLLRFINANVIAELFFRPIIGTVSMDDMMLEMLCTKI
hgDAF-12 ag – agonists of H. glycines DAF-12 nuclear receptor; HEK293 GAL4-hgDAF12 UAS-luciferase reporter, agonist luminescence; normalized to butyrate control; actives 1.8% (n = 370,000); activation, % at 6.8 µM;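 active = activation above a cutoff set at the mean of all screened compounds plus 3 SD, cut at about 10% in these data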;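 also: 0% = DMSO wells and 100% = sodium butyrate wells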
ssDAF-12 act – activates DAF-12 receptor from parasite S. stercoralis | HEK293 ssDAF-12/GRIP1 lit1-tk-luc reporter, luminescence; % of 3 µM dafachronic acid response | activation, % at 6.8 µM | actives 1% (n = 370,000) | AID 652126;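 active = activation above the mean over all tested compounds plus 3 SD, cut at about 0.9% in these data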;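 also: 0% = DMSO-only wells and 100% = 3 µM delta7-dafachronic acid wells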
SMARCA2 act – increases SMARCA2 function in MMTV reporter cells; actives 1% (n = 370,000); activation, % at 9.1 µM; MG213 cells, MMTV-luciferase reporter, dexamethasone, overnight; in the data active = activation above about 7.8%;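 also: 0% = vehicle wells and 100% = reference activator wells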
hcDAF-12 act – activates DAF-12 receptor from parasite H. contortus | actives 1.4% (n = 370,000) | AID 652067 | activation, % at 6.8 µM | HEK293 hcDAF-12 lit1-tk-luc reporter, luminescence; 0% DMSO, 100% Δ7-dafachronic acid;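 active = activation above the mean of all tested compounds plus 3 SD, cut at about 5.5% in these data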;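 also: 100% = response to 3 µM Δ7-dafachronic acid high control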
The depositor's hits bear a star; / = no result shown. Most compounds without a hit are left out; they make up all but 4.8% or so of the library.

SMILES	DAX1 inh-1	DAX1 inh-2	hgDAF-12 ag	ssDAF-12 act	SMARCA2 act	hcDAF-12 act
O=C(NNC(=O)C1CC1c1ccccc1)c1cccc([N+](=O)[O-])c1 (centres undefined)	0	-1	1	0	4	0
COc1ccc([C@@H]2[C@@H]3C(=O)N(C(C)(C)C)C(=O)[C@@H]3[C@]3(CC(C)C)C(=O)N(c4cccc(Br)c4)C(=O)N23)cc1	0	0	-2	-1	-1	-2
COc1ccc(C(=O)COc2ccc(C)cc2NC(C)=O)cc1	2	/	10*	0	0	2
COc1ccc(CC(=O)OCC(=O)Nc2ccc(OC(F)F)cc2)cc1OC	0	0	-1	-1	1	0
OCCC1CN(CC#Cc2ccccc2)CCN1Cc1ccccc1F (centres undefined)	0	0	0	1.6*	4	3
C[n+]1ccccc1/C=C1\Sc2ccccc2N1CCO	0	2	-3	-1	-1	0
CCCc1cc(=O)oc2c3c(cc(OCC(=O)N4CCC[C@H]4C(=O)O)c12)OC(C)(C)CC3	0	4.5*	1	-1	1	1
Cc1ccc(NC(=O)c2ccc(N3C(=O)C4CC=C(Cl)CC4C3=O)cc2)cc1 (centres undefined)	2	-1	2	-1	3	-1
COc1ccc(OC(=O)NCCc2ccccc2)cc1	0	2	13*	0	-2	2
COc1ccc(C(=O)Nn2c(SCc3cccc([N+](=O)[O-])c3)nc3ccccc3c2=O)cc1	1	-1	0	-2	-1	1
CN(c1ccccc1)C(c1ccc(F)cc1)c1nnnn1C1CCCC1 (centres undefined)	0	1	1	-1	-2	-1
c1ccc(-c2ncc(CSc3nncn3-c3ccccc3)s2)cc1	-1	0	0	-1	0	0
CSc1ccccc1C(=O)NC1CCSc2ccccc21 (centres undefined)	0	-2	2	1	-2	5.7*
N#C/C(=N\Nc1ccccc1)C(=N)N1CCCCC1	3	2	12*	1	5	3
CC(=O)Nc1cccc(C(=O)OCC(=O)NC(=O)c2ccccc2)c1	1	2	-1	-1	1	1
O=C(CNc1nnnn1-c1ccccc1)N1CCCC1	0	/	-2	-1	-4	3
CC1S/C(=C(\C#N)C(=O)NCc2ccco2)N(Cc2ccco2)C1=O (centres undefined)	1	1	2	0	0	4
CCc1cccc2c(C(=O)CN3C(=O)C(=O)N(C4CCCC4)C3=O)c[nH]c12	-1	0	-2	-1	-1	-1
Cc1ccccc1N1C(=O)CC2(CCCC2)CC1=O	1	0	0	1.1*	-3	0
CC(=C/c1ccccc1)/C=N/n1c(C)n[nH]c1=S	0	4.7*	2	-1	0	-1
FC(F)(F)c1ccc(Oc2ccccc2Cl)nc1	0	1	2	-2	2	0
O=C(OCC(=O)N1CCCCCC1)c1cccnc1Cl	2	1	5	-1	2	4
O=C(COC(=O)C1CC1)Nc1ccc(N=Nc2ccccc2)cc1	3	2	13*	1	1	4
c1ccc(-c2nc3c4ccccc4ccn3c2CC2CCCCC2)cc1	1	/	6	1	4	5.6*
CC1(C)CC(=O)C(C2C3=C(CC(C)(C)CC3=O)Oc3c(Br)cc(Br)cc32)=C(O)C1 (centres undefined)	1	1	11*	1	3	3
SMILES	DAX1 inh-1	DAX1 inh-2	hgDAF-12 ag	ssDAF-12 act	SMARCA2 act	hcDAF-12 act
CCc1c(C)nc2cc(-c3cccc(Br)c3)[nH]n2c1=O	1	2	7	1.0*	2	6.4*
CN/N=C/c1ccc(C#N)cc1	0	-1	1	-1	1	-1
Cc1ccc2cc(F)c(F)c(F)c2n1	1	/	7	1.5*	-1	2
COc1cc(NC(=O)c2onc(C)c2Cl)c(OC)cc1Cl	1	0	1	0	7.9*	5
COCCNc1nc2c(-c3cccc(C(F)(F)F)c3)nnn2c2ccccc12	0	2	3	1.3*	0	6.5*
CCC1=C(NCc2ccccc2)COC1=O	1	4.3*	-2	-2	-2	1
COc1ccccc1C(=O)Nc1nnc(S(=O)(=O)N2CCC(C)CC2)s1	0	5.0*	3	-1	1	1
CCCOc1ccc2nc(C)c(CCC)c(SC(=N)N)c2c1	0	0	1	0	-4	-1
Nc1c(-c2nn[nH]n2)cnn1-c1cc(Cl)cc(Cl)c1	0	0	2	-1	-2	-2
CCOC(=O)c1ccc(NC(=O)c2nc[nH]c2C(=O)NC2CCN(C(=O)OC(C)(C)C)CC2)cc1	-1	1	0	0	-1	-3
CC1CCN(CC(=O)NC2CCCCC2)CC1	0	4.3*	-1	0	-1	-1
O=C(CSc1nnc(SCc2ccccc2Cl)s1)N/N=C/c1c[nH]c2ccccc12	0	-1	0	0	-2	6.4*
CC(=O)c1sc(N/N=C\c2ccccc2O)nc1C	1	2	25*	0	5	5
CN1CCN(C(=S)NCCc2ccccc2)CC1	0	1	13*	-1	2	2
O=C1c2ccccc2CCc2ccccc21	0	0	1	-1	-2	-1
CCCCCCCOC(=O)C1=C(C)Nc2ncnn2C1c1cccs1 (centres undefined)	0	0	0	-1	-4	-2
c1ccc(COc2ccc(OCCn3cncn3)cc2)cc1	3	1	13*	0	5	4
Cc1ccc(S(=O)(=O)CCC(=O)N(CCCN2CCOCC2)c2nc3ccccc3s2)cc1	3	1	6	0	2	3
CCOC(=O)c1ccc(NC(=O)Nc2ccc3c(c2)OCCO3)cc1	-2	-1	-2	-1	-4	-3
CC(=O)Nc1ccc(NC(=O)C2CCN(C(=O)NC3CCCCC3)CC2)cc1	0	0	1	-1	-5	0
Cc1cc(NS(=O)(=O)c2ccc(NC(=O)c3oc4ccccc4c3C)cc2)no1	1	3	1	0.9*	-2	4
Cc1ccc(CNC(=O)CN(c2ccc(C(C)C)cc2)S(=O)(=O)c2c(C)noc2C)cc1	1	1	-1	-1	-3	-1
CN(Cc1cccc(Cl)c1)C(=O)C1CSC2(C)CCC(=O)N12 (centres undefined)	-1	0	0	-1	0	-2
COc1ccc(OC)c(NC(=O)c2ccccc2OC(C)=O)c1	-1	1	2	0	2	2
